Assay results: PubChem BioAssay (NCI)
Several values for one entry are separate records, joined by “and”; a condition that tells them apart may be missing. Identical values can stand only once. The panel holds about 79,000 compounds, 15% with a hit somewhere; the sample as a whole holds those more often. Cut-off read from the data, not from the text of the source: active = growth inhibition above about 70%; inactive = the rest.

Experiments:
[1] = NCI Yeast Anticancer Drug Screen. Data for the rad50 strain (AID 155);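 note: 0% = growth of vehicle-only cultures of the same strain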; conditions: S. cerevisiae rad50 strain growth inhibition, stronger effect = higher value; at 50.0 µM unless noted
Summary of the method: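 Readout: growth inhibition relative to vehicle-treated cultures. Compound exposure was carried out in a genetically defined yeast strain deficient in DNA damage repair.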

[2] = NCI Yeast Anticancer Drug Screen. Data for the mec2-1 strain (AID 157); conditions: S. cerevisiae mec2-1 strain, stronger effect = higher value; at 50.0 µM unless noted
Summary of the method: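 Each compound was tested on mec2-1 yeast, a strain altered in DNA damage repair or cell cycle control. Growth inhibition is reported relative to vehicle.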

[3] = NCI Yeast Anticancer Drug Screen. Data for the sgs1 mgt1 strain (AID 161);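 note: 0% = growth of cultures given vehicle only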; conditions: S. cerevisiae sgs1 mgt1 strain, stronger effect = higher value; at 50.0 µM unless noted
Summary of the method: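 Mutant yeast exposed to compound; growth scored against vehicle-only wells.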

[4] = NCI Yeast Anticancer Drug Screen. Data for the cln2 rad14 strain (AID 165);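 note: 0% = growth equal to vehicle treated cultures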; conditions: S. cerevisiae cln2 rad14 strain, stronger effect = higher value; at 50.0 µM unless noted
Summary of the method: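 Test compounds were added to cln2 rad14 yeast cultures; inhibition of growth was then determined by comparison with vehicle treatment.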

[5] = NCI Yeast Anticancer Drug Screen. Data for the bub3 strain (AID 167); conditions: S. cerevisiae bub3 mutant strain, stronger effect = higher value; at 50.0 µM unless noted
Summary of the method: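 Readout: yeast growth inhibition, expressed relative to vehicle-only wells. The test organism is a mutant strain from a panel with lesions in DNA repair or checkpoint genes.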

[6] = NCI Yeast Anticancer Drug Screen. Data for the mlh1 rad18 strain (AID 175); conditions: S. cerevisiae mlh1 rad18 strain growth inhibition, stronger effect = higher value; at 50.0 µM unless noted
Summary of the method: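 Inhibition values reflect reduced growth of mutant yeast versus vehicle-treated controls following compound exposure; the mutations affect DNA damage repair.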

Measured: growth inhibition

CCCCCP(=O)(O)O.[Cu+2]
inactive: [1] -41.4% | [2] -39.6% | [3] -9.9% | [4] -40% | [5] -31.6% | [6] -14.2%

CC(=O)c1ccc([N+](=O)[O-])[nH]1
inactive: [1] -16.4% | [2] 23.1% | [3] -32.9% | [4] -3.8% | [5] -3.95% | [6] -5.1%

NC(C=O)C(O)C(O)C(O)CO (stereo unspecified)
inactive: [1] -1.75% | [2] -18.2% | [3] 4.95% | [4] -10.2% | [5] -19.5% | [6] -6.9%

CCN(CC)C(=O)C1CCN(CCOc2ccccc2)CC1
inactive: [1] -14.2% | [2] 13.2% | [3] 1.55% | [4] -10% | [5] -0.25% | [6] -26%

O=C(CCCCCCCC(=O)NO)NO
inactive: [1] -10.8% | [2] 6.6% | [3] 12.8% | [4] 3.65% | [5] 2.5% | [6] -9.4%

COCCOC(=O)COc1ccccc1
inactive: [1] 22.1% | [2] 23% | [3] 16.2% | [4] 3.5% | [5] -8% | [6] -1.15%

CC(=O)OC(OC(C)=O)c1ccccc1
inactive: [1] 24.2% | [2] 12.2% | [3] -3.4% | [4] 16% | [5] 5% | [6] 11.7%

CCCCSc1ncnc2nc[nH]c12
inactive: [1] -38% | [2] -15.4% | [3] -9.05% | [4] -21.4% | [5] -7.45% | [6] -15.7%

NC(=O)c1c(NC=O)ncn1C1OCC(O)C(O)C1O (stereo unspecified)
inactive: [1] -7.95% | [2] -3.85% | [3] 2% | [4] -42% | [5] -1.3% | [6] 12.8%

C[C@H](C(=O)O)C(=O)NC(=O)N(Cc1ccccc1)N=O
inactive: [1] -24% | [2] -24.6% | [3] -26.8% | [4] 14.3% | [5] -1.25% | [6] -8.3%

COc1ccc(C(=O)C(=O)c2ccccc2Cl)cc1
inactive: [1] 11.4% | [2] 14.9% | [3] 9.55% | [4] 13.3% | [5] 17.8% | [6] 10.9%

Cc1cc(=O)oc2c(C)c(OCCCOc3ccc4c(C)cc(=O)oc4c3C)ccc12
inactive: [1] -29.8% | [2] -15.6% | [3] -6.1% | [4] 11.1% | [5] -30.8% | [6] -34.3%

CC(C)=NNC(=O)c1ccc(N)cc1
inactive: [1] 36.1% | [2] 15% | [3] 14.4% | [4] 15.8% | [5] 22.1% | [6] 15.3%

CSc1ccc(C)cc1
inactive: [1] 30.6% | [2] -15.2% | [3] -24.5% | [4] -21.6% | [5] -9.35% | [6] 26.7%

O=C(/C=C\c1ccc(Cl)c(Cl)c1)c1ccc(Cl)cc1Cl
inactive: [1] 36.1% | [2] 9.35% | [3] -4.6% | [4] 1.65% | [5] 22.1% | [6] 0.7%

CC(C)(O)C[N+](=O)[O-]
inactive: [1] 5.85% | [2] -1.8% | [3] 0.85% | [4] -7.7% | [5] 0% | [6] 3.05%

O=C(O)c1ccccc1C(=O)Nn1cnnc1
inactive: [1] -7.55% | [2] 1.15% | [3] -25.9% | [4] 17.2% | [5] -8.1% | [6] -0.1%

Cc1cc(Cl)ccc1OCC(=O)NCCO
inactive: [1] 33.4% | [2] 19.9% | [3] 13.8% | [4] 10.4% | [5] 2.8% | [6] 12%

Cc1ccccc1C=NC12CC3CC(CC(C3)C1)C2
inactive: [1] -24.8% | [2] -18.1% | [3] -22.2% | [4] 7.2% | [5] -8.4% | [6] -25.1%

N=c1ccccn1CC(O)COc1ccc(Cl)cc1 (stereo unspecified)
inactive: [1] 11.8% | [2] -10.1% | [3] -8.85% | [4] -17.9% | [5] -2.5% | [6] -16.6%

COc1cc2ccc3c4ccccc4cnc3c2cc1OC
inactive: [1] 8.1% | [2] 5.4% | [3] 0% | [4] 18.2% | [5] 13.7% | [6] 13.2%

N#Cc1ccc(-c2ccc(C#N)cc2)cc1
inactive: [1] -19.4% | [2] -23.3% | [3] -14.1% | [4] 9.05% | [5] -20.1% | [6] 7.05%

COc1ccc(/C=C/C(=O)O)c(OC)c1
inactive: [1] 1.25% | [2] 30.9% | [3] -7.55% | [4] 25.2% | [5] 28.1% | [6] -9.7%

O=C(Nc1ccccn1)c1ccccc1Cl
inactive: [1] 1.1% | [2] 3.1% | [3] -9.5% | [4] 4.2% | [5] -5.9% | [6] 19.3%

CN(C)CC(O)(C(=O)c1ccccc1)c1ccccc1 (stereo unspecified)
inactive: [1] -4.35% | [2] -9.8% | [3] -13.5% | [4] -25.2% | [5] -19.6% | [6] -6.05%

CC(C)C1CO[C@]2(C)CCC(=O)N12 (stereo partly specified)
inactive: [1] 4.6% | [2] 11.9% | [3] -2.6% | [4] 13.8% | [5] 6.3% | [6] 9.95%

COC(NC(=O)Nc1ccccc1C)(C(F)(F)F)C(F)(F)F
inactive: [1] -12.3% | [2] -22.4% | [3] -34.4% | [4] 2.8% | [5] -24.4% | [6] -12.8%

COc1ccc(C2=C(N)c3ncccc3C2=O)cc1
inactive: [1] 5.55% | [2] -5.05% | [3] 7.4% | [4] 4.65% | [5] 19.9% | [6] -70.3%

CCCCCCCCCCCCCCCCNC(=O)C(=O)/C=C(\O)c1ccc(C)cc1
inactive: [1] 1.15% | [2] -24.4% | [3] 18.8% | [4] -44.5% | [5] 0.6% | [6] 1.4%

O=S(=O)(/C(=C\c1ccccc1)c1ccccc1)c1ccccc1
inactive: [1] -4.8% | [2] -12.4% | [3] -12.8% | [4] -17.7% | [5] -4.5% | [6] -6.65%

C#CCOCC12C=CC(O1)C1C(=O)N(C)C(=O)C12 (stereo unspecified)
inactive: [1] -11.4% and 8.1% | [2] 33.5% and 38.6% | [3] 8.75% and -3.95% | [4] 7.65% and 36.2% | [5] 24.6% and 33.4% | [6] -13.3% and 6.25%

COc1cc(O)c(C(C)=O)c(O)c1
inactive: [1] 9.55% | [2] 16.2% | [3] 9.5% | [4] 16.8% | [5] 29.2% | [6] 18.5%

CC[C@H](CC[C@@H](C)[C@H]1CC[C@H]2[C@@H]3CC=C4C[C@@H](O)CC[C@]4(C)[C@H]3CC[C@]12C)C(C)C
inactive: [1] 26.8% and -6.4% | [2] -4.1% and -11.6% | [3] 26.6% and -12.2% | [4] 15.9% and 7.85% | [5] 5.95% and -13.2% | [6] 13.1% and -3.05%

C=CC[Si](CC=C)(OCC)OCC
inactive: [1] 9.65% | [2] -21.9% | [3] 7.05% | [4] 20.7% | [5] -6.9% | [6] 23.2%

O=C(OC(C1COCO1)C(O)C1COCO1)c1ccccc1 (stereo unspecified)
inactive: [1] 5.65% | [2] -8.85% | [3] 9.05% | [4] -1.85% | [5] 28.4% | [6] 17.4%

COc1cc(C(=O)O)cc(I)c1OC
inactive: [1] -3.3% | [2] 25.1% | [3] 3.95% | [4] -15.4% | [5] -4.55% | [6] -8.95%

CCC1=C(c2ccc(OC)cc2)CC[C@@]2(CCNC2=O)[C@@H]1C
inactive: [1] 4.8% | [2] -0.2% | [3] -5.45% | [4] 14.3% | [5] 3.8% | [6] 8.8%

CC(C)(C)CC(C)(C)c1ccc(O)c(CN2CCCCC2)c1
inactive: [1] 10.2% | [2] 8.55% | [3] 26.1% | [4] -6.7% | [5] 16.6% | [6] 8.65%

Nc1nc(-c2ccc(Cl)cc2)cc(-c2cc(-c3ccc(Cl)cc3)nc(N)n2)n1
inactive: [1] 6.7% | [2] -12.9% | [3] -8.15% | [4] -16% | [5] -11.2% | [6] 25.4%

CCCCCCCCC(=O)NCO
inactive: [1] -17.8% | [2] -10.9% | [3] -21.4% | [4] -3.4% | [5] -25.6% | [6] -24.1%

COc1ccc2c(c1)[nH]c1c3ccc(OC)cc3oc(=O)c21
inactive: [1] -52% | [2] -50% | [3] -35.5% | [4] 1.95% | [5] -38.6% | [6] -33.9%
